# In PubChem BioAssay (NCATS):
# Records with an inconclusive call do not appear. Where a call stands in place of a potency, no number is given. The source made the active and inactive calls. The call rests on the fitted dose curve; in most records, active means well fitted cell-killing curve with a large enough effect; inconclusive means small, poorly fitted or top-dose-only effect; inactive means flat fitted curve, though single readings scatter.
# Assay: Cell Viability - LYMP2-019 (AID 973); further: nearly all actives have a fitted effect of over 55% in size
# Settings: LYMP2-019 lymphoblastoid cell line viability; series mostly up to 92.2 µM
# Source text: NIH Chemical Genomics Center [NCGC]
# NIH Molecular Libraries Screening Centers Network [MLSCN]
# National Institutes of Environmental Health Sciences [NIEHS]
# National Toxicology Program [NTP]
# We have developed a 1536-well cell-based assay for quantitative high throughput screening (qHTS) against a number of cell lines to determine in vitro cytotoxicity of small molecules. This particular assay uses a human lymphoblastoid cell line (LYMP2-019) purchased from Coriell Institute for Medical Research.
# NCGC Assay Protocol Summary:
# The CellTiter-Glo luminescent cell viability assay (Promega) is a homogeneous method to measure the number of viable cells in culture. The end point readout of this assay is based on quantitation of intracellular ATP, an indicator of metabolic activity, using the luciferase reaction. Luciferase catalyzes the oxidation of beetle Luciferin to oxyluciferin and light in the presence of ATP. The luminescent signal is proportional to amount of ATP present.
# Using the CellTiter-Glo luminescent cell viability assay, the amount of cellular ATP was measured in the lymphoblastoid cell line with complete culture medium following compound treatment for 24 hours. The assay was performed in opaque white Kalypsys 1536-well plates. In the screen, tetraoctylammonium bromide was used as positive control. Library compounds were measured for their ability to cause acute toxicity in the cell line, as reflected by a decrease in intracellular ATP levels, in a concentration-dependent manner. […] AC50 values were determined from concentration-response data modeled with the standard Hill equation.
# qHTS protocol for CellTiter Glo lymphoblastoid cellular assay
# [Step] [Parameter] [Value] [Description]
# 1. Reagent; 5 uL; 2500 lymphoblastoid cells/well
# 2. Time; 5 hr; 37 C incubation
# 4. Controls; 23 nL; Tetraoctylammonium bromide 6.4pM to 92 uM
# 5. Time; 24 hr; 37 C incubation
# 6. Reagent; 5 uL; CellTiter Glo reagent
# 7. Time; 30 min; Room Temperature
# 8. Detection; Luminescence; Viewlux plate reader
# Keywords: cell viability, cytotoxicity, lymphoblastoid cell line, luminescence, NTPHTS, NTPHTS_NCGC, NIEHS, DSSTox, MLSMR, MLSCN, NIH Roadmap, qHTS, NCGC
# Potency means the concentration at half of the fitted maximal effect.
row,SMILES,Potency
1,NCC(O)c1ccc(O)cc1 (stereo unspecified),inactive
2,CCOP(=S)(OCC)Oc1cc(C)nc(C(C)C)n1,inactive
3,Oc1ccc(Cl)cc1Cc1ccccc1,inactive
4,N[C@@H](Cc1ccc(N(CCCl)CCCl)cc1)C(=O)O,39.8 µM (active)
5,CC(=O)Oc1ccccc1C(=O)Nc1ncc([N+](=O)[O-])s1,31.6 µM (active)
6,OCCOc1ccccc1,inactive
7,Oc1ccccc1-c1ccccc1,inactive
8,CNCC(O)c1ccc(O)cc1 (stereo unspecified),inactive
9,CCCC(C)(COC(N)=O)COC(=O)NC(C)C (stereo unspecified),inactive
10,c1ccc2c(c1)Nc1ccccc1S2,inactive
11,Oc1cccc2cccnc12,10 µM (active)
